Data as given in PubChem BioAssay AID1159580 (chemical genetic matrix, 2015).
Hit rate of the full screen: of about 5,500 compounds, about 2,000 (36%) were called active. Another 18% or so got no clear call; they are omitted. Cut-off read from the data, not from the text of the source: active = normalized growth mostly below about 0.91 (no sharp cut-off); inconclusive = no clear call, values can overlap the other calls; inactive = mostly above about 0.92. This is one part of the list.

Test: chemical genetic growth profiling, strain panel (AID 1159580);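 note: tested at 20 µM; growth read once vehicle control cultures reached saturation at 30 °C; 1 = growth at the plate median or of vehicle wells; lower values mean less growth of the strain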
Settings: S. cerevisiae deletion strains, growth OD

Measured: normalized growth

Nc1nccs1
inactive: locus YAL021C, strain ccr4, active compounds read low 0.994 | locus YAL026C, strain drs2, active compounds read low 0.993 | locus YAL030W, strain snc1, active compounds read low 0.995 | locus YBL061C, strain skt5, active compounds read low 0.995 | locus YBR009C, strain hhf1, active compounds read low 0.987 | locus YBR021W, strain FUR4, active compounds read low 1.03 | locus YBR023C, strain chs3, active compounds read low 0.991 | locus YBR171W, strain sec66, active compounds read low 0.975 | locus YBR229C, strain ROT2, active compounds read low 0.949 | locus YBR231C, strain swc5, active compounds read low 0.973 | locus YBR279W, strain paf1, active compounds read low 1 | locus YCL011C, strain gbp2, active compounds read low 1.02 | locus YCL016C, strain dcc1, active compounds read low 0.989 | locus YCL029C, strain bik1, active compounds read low 0.98 | locus YCL061C, strain MRC1, active compounds read low 0.978 | locus YCL069W, strain vba3, active compounds read low 0.988 | locus YCR088W, strain abp1, active compounds read low 0.992 | locus YDL005C, strain med2, active compounds read low 0.985 | locus YDL035C, strain GPR1, active compounds read low 1.01 | locus YDL040C, strain nat1, active compounds read low 0.986 | locus YDL074C, strain BRE1, active compounds read low 0.96 | locus YDL101C, strain DUN1, active compounds read low 0.974 | locus YDL134C, strain PPH21, active compounds read low 0.983 | locus YDL185W, strain tfp1, active compounds read low 0.984 | locus YDL192W, strain arf1, active compounds read low 0.983 | locus YDR001C, strain nth1, active compounds read low 1 | locus YDR069C, strain doa4, active compounds read low 0.95 | locus YDR101C, strain arx1, active compounds read low 0.941 | locus YDR137W, strain rgp1, active compounds read low 0.998 | locus YDR159W, strain sac3, active compounds read low 0.953 | locus YDR162C, strain NBP2, active compounds read low 0.996 | locus YDR195W, strain ref2 0.958 | locus YDR297W, strain sur2, active compounds read low 0.997 | locus YDR318W, strain mcm21, active compounds read low 0.989 | locus YDR334W, strain swr1, active compounds read low 0.997 | locus YDR335W, strain msn5, active compounds read low 0.978 | locus YDR388W, active compounds read low 0.991 | locus YDR392W, strain spt3, active compounds read low 0.945 | locus YDR502C, strain sam2, active compounds read low 0.983 | locus YEL003W, strain gim4, active compounds read low 0.997 | locus YEL037C, strain rad23, active compounds read low 0.987 | locus YEL061C, strain CIN8 (second series), active compounds read low 0.991 | locus YEL061C, strain CIN8, active compounds read low 0.984 | locus YER015W, strain faa2, active compounds read low 0.991 | locus YER016W, strain bim1, active compounds read low 1.01 | locus YER110C, active compounds read low 0.986 | locus YER111C, strain swi4, active compounds read low 0.986 | locus YER155C, strain BEM2, active compounds read low 1 | locus YER167W, strain BCK2, active compounds read low 0.995 | locus YFR010W, strain ubp6, active compounds read low 0.991 | locus YGL078C, strain dbp3, active compounds read low 1.01 | locus YGL086W, strain mad1, active compounds read low 0.953 | locus YGL167C, strain pmr1, active compounds read low 0.981 | locus YGL173C, strain kem1, active compounds read low 0.99 | locus YGL227W, strain vid30, active compounds read low 0.991 | locus YGL240W, strain doc1, active compounds read low 0.96 | locus YGL248W, strain PDE1, active compounds read low 0.974 | locus YGL253W, strain hxk2, active compounds read low 1.01 | locus YGR135W, strain pre9, active compounds read low 1.06 | locus YGR229C, strain SMI1, active compounds read low 1.01 | locus YGR252W, strain gcn5, active compounds read low 1.09 | locus YHR013C, strain ard1, active compounds read low 1.02 | locus YHR027C, strain rpn1, active compounds read low 0.994 | locus YHR030C, strain SLT2, active compounds read low 1 | locus YHR079C, strain IRE1 (second series), active compounds read low 0.989 | locus YHR094C, strain hxt1, active compounds read low 0.984 | locus YHR129C, strain ARP1, active compounds read low 0.987 | locus YHR142W, strain chs7, active compounds read low 1.02 | locus YHR200W, strain rpn10, active compounds read low 0.984 | locus YIL066C, strain RNR3, active compounds read low 0.953 | locus YIL073C, strain SPO22, active compounds read low 1.04 | locus YIL125W, strain kgd1, active compounds read low 0.989 | locus YIR030C, strain dcg1, active compounds read low 0.988 | locus YJL092W, strain hpr5, active compounds read low 0.969 | locus YJL095W, strain BCK1 (second series), active compounds read low 0.998 | locus YJL095W, strain BCK1, active compounds read low 0.934 | locus YJL115W, strain asf1, active compounds read low 0.998 | locus YJL129C, strain trk1, active compounds read low 0.978 | locus YJL134W, strain LCB3, active compounds read low 0.99 | locus YJL154C, strain vps35, active compounds read low 0.993 | locus YJL164C, strain tpk1, active compounds read low 0.997 | locus YJL166W, strain qcr8, active compounds read low 0.961 | locus YJL168C, strain set2, active compounds read low 0.988
active: locus YER155C, strain BEM2 (second series), active compounds read low 0.841
